Consider seven sequences from paper PMC7862700, “An all-to-all approach to the identification of sequence-specific readers for epigenetic DNA modifications on cytosine”.

What all share (assay): DAPPL (digital affinity profiling via proximity ligation, sequencing); 10 mM Tris-HCl pH 7.5, 50 mM NaCl, 1 mM DTT, 4% glycerol, room temperature, 30 min; GST-TFs on glutathione beads, 16-mer random dsDNA library, 0.1% formaldehyde crosslink after washing; high values mean tight binding
Common to all, as to conditions: protein: recombinant; tags: N-terminal GST; dsDNA, one strand shown

The target in assay [1] is T1, FLI1 (Homo sapiens, UniProt Q01543 1-452).
T1 sequence: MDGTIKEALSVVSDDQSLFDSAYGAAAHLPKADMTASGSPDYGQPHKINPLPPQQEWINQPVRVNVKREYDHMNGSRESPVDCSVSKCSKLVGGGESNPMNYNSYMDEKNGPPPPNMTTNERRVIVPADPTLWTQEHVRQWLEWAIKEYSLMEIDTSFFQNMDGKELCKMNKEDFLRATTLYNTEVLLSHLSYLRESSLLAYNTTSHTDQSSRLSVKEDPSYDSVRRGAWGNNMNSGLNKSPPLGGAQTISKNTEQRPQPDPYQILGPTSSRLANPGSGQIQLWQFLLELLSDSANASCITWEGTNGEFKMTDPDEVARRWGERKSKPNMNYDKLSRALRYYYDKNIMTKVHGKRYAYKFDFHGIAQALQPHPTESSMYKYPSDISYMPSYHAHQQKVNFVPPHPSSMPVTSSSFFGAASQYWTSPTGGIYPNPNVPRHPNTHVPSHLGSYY
Summed up: (§1)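 Pools were built from human transcription factors expressed in yeast as GST fusions, captured on glutathione beads and DNA-barcoded, along with a tag-only sample. Incubation with 200 nmole of a 16-mer random double-stranded DNA library lasted 30 min at room temperature in Tris/NaCl/DTT/glycerol buffer, and was followed by washing, 0.1% formaldehyde crosslinking, proximity ligation, PCR amplification and Illumina NextSeq500 sequencing. Binding signal is the quotient of each hexamer's read frequency for a factor and its frequency for the tag-only sample.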

Assay [2] addresses T2, ELK1 (Homo sapiens, UniProt P19419 1-428).
T2 sequence: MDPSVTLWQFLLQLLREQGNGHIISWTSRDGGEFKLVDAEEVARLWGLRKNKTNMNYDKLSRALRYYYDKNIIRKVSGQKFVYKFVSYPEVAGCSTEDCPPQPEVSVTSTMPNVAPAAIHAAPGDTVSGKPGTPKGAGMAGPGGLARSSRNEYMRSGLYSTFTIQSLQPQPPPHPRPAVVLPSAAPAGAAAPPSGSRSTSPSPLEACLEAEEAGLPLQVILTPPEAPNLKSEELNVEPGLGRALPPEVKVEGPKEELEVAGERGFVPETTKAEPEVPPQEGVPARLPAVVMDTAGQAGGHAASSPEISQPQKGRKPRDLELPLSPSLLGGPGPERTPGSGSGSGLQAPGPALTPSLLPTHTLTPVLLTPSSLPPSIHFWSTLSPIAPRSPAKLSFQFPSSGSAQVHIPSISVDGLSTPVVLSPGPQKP
In short, it runs like this:
as §1

In assay [3] the target is T3, GABPA (Homo sapiens, UniProt Q06546 1-454).
T3 sequence: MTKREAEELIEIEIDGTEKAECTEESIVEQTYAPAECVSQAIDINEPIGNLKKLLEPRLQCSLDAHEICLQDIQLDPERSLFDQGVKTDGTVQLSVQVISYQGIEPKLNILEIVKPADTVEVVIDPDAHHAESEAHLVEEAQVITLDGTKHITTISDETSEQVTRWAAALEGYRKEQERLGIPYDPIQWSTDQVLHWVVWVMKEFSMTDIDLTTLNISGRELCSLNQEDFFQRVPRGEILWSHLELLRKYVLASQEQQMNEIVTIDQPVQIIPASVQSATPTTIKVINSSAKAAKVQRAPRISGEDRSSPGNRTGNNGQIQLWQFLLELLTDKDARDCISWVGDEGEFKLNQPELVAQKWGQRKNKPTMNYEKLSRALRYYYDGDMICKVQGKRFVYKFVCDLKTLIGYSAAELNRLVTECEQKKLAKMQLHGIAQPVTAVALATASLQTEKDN
In short, it runs like this: as §1

The target in assay [4] is T4, ERG (Homo sapiens, UniProt P11308 1-479).
T4 sequence: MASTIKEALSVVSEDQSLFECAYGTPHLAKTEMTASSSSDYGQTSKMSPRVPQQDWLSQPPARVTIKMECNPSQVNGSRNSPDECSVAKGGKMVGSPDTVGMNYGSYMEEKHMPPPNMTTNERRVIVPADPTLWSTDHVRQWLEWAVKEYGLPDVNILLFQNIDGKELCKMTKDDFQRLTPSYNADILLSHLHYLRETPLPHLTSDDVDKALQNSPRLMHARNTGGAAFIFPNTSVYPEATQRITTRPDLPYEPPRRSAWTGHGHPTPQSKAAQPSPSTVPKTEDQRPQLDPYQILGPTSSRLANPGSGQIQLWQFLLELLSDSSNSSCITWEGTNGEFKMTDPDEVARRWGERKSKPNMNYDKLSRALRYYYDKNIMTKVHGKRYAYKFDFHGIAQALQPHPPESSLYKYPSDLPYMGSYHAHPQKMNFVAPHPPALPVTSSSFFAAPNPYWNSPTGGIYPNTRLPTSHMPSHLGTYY
Summed up: as §1

For assay [5], the target named is ELF1 (Homo sapiens, UniProt P32519 1-619). In short, it runs like this: as §1
Assay [6] addresses T5, EHF (Homo sapiens, UniProt Q9NZC4 1-300).
T5 sequence: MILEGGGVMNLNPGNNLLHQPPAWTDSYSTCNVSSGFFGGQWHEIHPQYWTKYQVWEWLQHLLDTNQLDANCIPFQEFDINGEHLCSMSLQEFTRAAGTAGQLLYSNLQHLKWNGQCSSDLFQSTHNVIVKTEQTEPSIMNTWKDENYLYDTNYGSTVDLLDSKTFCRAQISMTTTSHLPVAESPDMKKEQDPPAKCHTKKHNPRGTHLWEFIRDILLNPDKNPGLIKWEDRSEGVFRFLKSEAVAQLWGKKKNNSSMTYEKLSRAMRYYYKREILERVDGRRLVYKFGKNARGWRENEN
Summed up: as §1

The target of assay [7] is SPI1 (Homo sapiens, UniProt P17947 1-270). In short, it runs like this:
as §1

In assay [8] the target is SPIB (Homo sapiens, UniProt Q01892 1-262). Summed up: as §1
Assay [9] concerns the target T6, ELK3 (Homo sapiens, UniProt P41970 1-407).
T6 sequence: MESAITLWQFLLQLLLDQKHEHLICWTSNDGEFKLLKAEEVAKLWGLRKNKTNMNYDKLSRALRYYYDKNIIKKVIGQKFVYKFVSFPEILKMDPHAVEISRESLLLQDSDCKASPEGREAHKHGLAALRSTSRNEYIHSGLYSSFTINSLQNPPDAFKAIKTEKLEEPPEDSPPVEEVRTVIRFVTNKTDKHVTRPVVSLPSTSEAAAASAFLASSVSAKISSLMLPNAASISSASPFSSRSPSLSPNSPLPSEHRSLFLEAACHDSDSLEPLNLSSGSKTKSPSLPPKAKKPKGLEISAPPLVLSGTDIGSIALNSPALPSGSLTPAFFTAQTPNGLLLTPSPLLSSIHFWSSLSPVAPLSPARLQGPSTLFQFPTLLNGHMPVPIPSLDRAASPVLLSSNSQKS
Summed up:
as §1

ELF1, sequence (P32519 whole entry): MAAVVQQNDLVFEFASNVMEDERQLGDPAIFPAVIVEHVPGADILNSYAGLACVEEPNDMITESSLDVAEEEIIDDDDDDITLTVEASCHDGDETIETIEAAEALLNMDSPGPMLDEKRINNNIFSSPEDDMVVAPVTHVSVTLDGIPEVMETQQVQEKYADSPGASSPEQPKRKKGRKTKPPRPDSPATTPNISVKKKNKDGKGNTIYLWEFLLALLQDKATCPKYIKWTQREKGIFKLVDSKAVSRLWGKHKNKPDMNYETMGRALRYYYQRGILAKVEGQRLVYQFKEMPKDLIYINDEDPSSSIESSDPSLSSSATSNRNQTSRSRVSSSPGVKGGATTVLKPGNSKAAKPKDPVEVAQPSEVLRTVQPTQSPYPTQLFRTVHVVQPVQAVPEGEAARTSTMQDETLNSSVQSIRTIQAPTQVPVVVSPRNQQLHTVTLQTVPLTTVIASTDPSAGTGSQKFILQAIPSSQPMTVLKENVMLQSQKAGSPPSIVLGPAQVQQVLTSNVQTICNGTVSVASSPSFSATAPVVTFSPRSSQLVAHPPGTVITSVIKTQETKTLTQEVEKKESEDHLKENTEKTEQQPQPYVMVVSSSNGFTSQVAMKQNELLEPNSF
SPIB, sequence (Q01892 whole entry): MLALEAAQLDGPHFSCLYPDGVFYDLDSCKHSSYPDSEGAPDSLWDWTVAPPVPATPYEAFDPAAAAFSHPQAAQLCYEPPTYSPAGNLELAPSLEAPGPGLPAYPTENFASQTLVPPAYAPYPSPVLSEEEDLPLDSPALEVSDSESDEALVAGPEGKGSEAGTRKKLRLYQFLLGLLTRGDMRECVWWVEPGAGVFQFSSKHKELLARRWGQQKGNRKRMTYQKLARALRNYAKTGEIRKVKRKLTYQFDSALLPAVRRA

Regarding CCGGTA, the binding signal is 1.48 fold enrichment (6-mer frequency, TF over GST control) in [1]; 1.51 fold enrichment (6-mer frequency, TF over GST control) in [2]; 1.46 fold enrichment (6-mer frequency, TF over GST control) in assay [3]; 1.7 fold enrichment (6-mer frequency, TF over GST control) in [4]; 1.5 fold enrichment (6-mer frequency, TF over GST control) in assay [5]; 1.62 fold enrichment (6-mer frequency, TF over GST control) in [6]. For the same sequence, the binding signal in [7] is 1.45 fold enrichment (6-mer frequency, TF over GST control); in assay [8] it was 1.59 fold enrichment (6-mer frequency, TF over GST control); in assay [9], 1.41 fold enrichment (6-mer frequency, TF over GST control).
With GCGCCT, the binding signal in assay [1] was 1.09 fold enrichment (6-mer frequency, TF over GST control); in [2] it was 1.19 fold enrichment (6-mer frequency, TF over GST control); in [3], 1.11 fold enrichment (6-mer frequency, TF over GST control); in assay [4], 1.04 fold enrichment (6-mer frequency, TF over GST control); in [5], 1.1 fold enrichment (6-mer frequency, TF over GST control); in assay [6], 1.05 fold enrichment (6-mer frequency, TF over GST control). Moreover, the binding signal in assay [7] is 1.12 fold enrichment (6-mer frequency, TF over GST control); in assay [8] it was 1.16 fold enrichment (6-mer frequency, TF over GST control); in [9], 1.05 fold enrichment (6-mer frequency, TF over GST control).
For the sequence TGCTGA, the binding signal in [1] is 1.11 fold enrichment (6-mer frequency, TF over GST control); in assay [2] it was 1.03 fold enrichment (6-mer frequency, TF over GST control); in assay [3], 1.07 fold enrichment (6-mer frequency, TF over GST control); in [4], 1.01 fold enrichment (6-mer frequency, TF over GST control); in [5] it was 1.07 fold enrichment (6-mer frequency, TF over GST control); in assay [6] it was 1.14 fold enrichment (6-mer frequency, TF over GST control). Besides, the binding signal is 1.12 fold enrichment (6-mer frequency, TF over GST control) in assay [7]; 1.01 fold enrichment (6-mer frequency, TF over GST control) in assay [8]; 1.19 fold enrichment (6-mer frequency, TF over GST control) in assay [9].
TATAAG: the binding signal in [1] is 1.15 fold enrichment (6-mer frequency, TF over GST control); in assay [2] it was 1.23 fold enrichment (6-mer frequency, TF over GST control); in assay [3], 1.16 fold enrichment (6-mer frequency, TF over GST control); in assay [4] it was 1.12 fold enrichment (6-mer frequency, TF over GST control); in assay [5] it was 1.17 fold enrichment (6-mer frequency, TF over GST control); in assay [6], 1.1 fold enrichment (6-mer frequency, TF over GST control). The binding signal was 1.13 fold enrichment (6-mer frequency, TF over GST control) in [7]; 1.12 fold enrichment (6-mer frequency, TF over GST control) in assay [8]; 1.24 fold enrichment (6-mer frequency, TF over GST control) in assay [9].
For the sequence TCCACT, the binding signal in assay [1] is 1.47 fold enrichment (6-mer frequency, TF over GST control); in assay [2] it was 1.52 fold enrichment (6-mer frequency, TF over GST control); in assay [3], 1.51 fold enrichment (6-mer frequency, TF over GST control); in assay [4], 1.54 fold enrichment (6-mer frequency, TF over GST control); in assay [5] it was 1.5 fold enrichment (6-mer frequency, TF over GST control); in assay [6], 1.36 fold enrichment (6-mer frequency, TF over GST control). Further, the binding signal is 1.5 fold enrichment (6-mer frequency, TF over GST control) in [7]; 1.39 fold enrichment (6-mer frequency, TF over GST control) in assay [8]; 1.49 fold enrichment (6-mer frequency, TF over GST control) in [9].
Consider AGCCCC, for which the binding signal in [1] was 1.09 fold enrichment (6-mer frequency, TF over GST control); in assay [2] it was 1.01 fold enrichment (6-mer frequency, TF over GST control); in [3], 1.11 fold enrichment (6-mer frequency, TF over GST control); in [4], 1.06 fold enrichment (6-mer frequency, TF over GST control); in assay [5] it was 1.05 fold enrichment (6-mer frequency, TF over GST control); in [6] it was 1.05 fold enrichment (6-mer frequency, TF over GST control). The binding signal in [7] was 1.02 fold enrichment (6-mer frequency, TF over GST control); in [8] it was 1.08 fold enrichment (6-mer frequency, TF over GST control); in [9], 1.07 fold enrichment (6-mer frequency, TF over GST control).
For the sequence CGGCAT, the binding signal in assay [1] is 1.07 fold enrichment (6-mer frequency, TF over GST control); in [2] it was 1.13 fold enrichment (6-mer frequency, TF over GST control); in assay [3], 1.07 fold enrichment (6-mer frequency, TF over GST control); in assay [4], 1.11 fold enrichment (6-mer frequency, TF over GST control); in [5], 1.08 fold enrichment (6-mer frequency, TF over GST control); in assay [6], 1.09 fold enrichment (6-mer frequency, TF over GST control). In addition, the binding signal in assay [7] is 1.13 fold enrichment (6-mer frequency, TF over GST control); in assay [8] it was 1.19 fold enrichment (6-mer frequency, TF over GST control); in [9] it was 1.09 fold enrichment (6-mer frequency, TF over GST control).
